Data on 57 sequences can be found in the supplement of paper PMC11417369.

Over roughly 25,000 sequences, “ln(normalized median fluorescence intensity)” has its median near 9.3; the highest 2% begin near 10. The full list was thinned out, with the highest values kept by preference.

The assay has as its system PF3D7_0420300 AP2 domain 1 (GST-tagged). Nature of the assay: gcPBM binding intensity (ln(normalized median fluorescence intensity)); higher = stronger DNA binding. In outline: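 After 1 h on an Agilent 4 × 180k array of primer-extended double-stranded 36-bp intergenic genomic probes and negative controls, bound GST-tagged P. falciparum DNA-binding domains were detected with Alexa488 anti-GST antibody and scanned at 488 nm. The domains had been expressed in E. coli, and binding took place in 1× PBS with 1% milk, 0.2 mg/ml BSA, 0.5% salmon testes DNA and 0.03% Triton X-100. Binding intensity is the highest Masliner-normalised natural-log median intensity across replicate spots of either probe orientation.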
As for “AAAAATATGAAGACACAATATAGAAATAAAAATATA [XGTACX_negctrl_site244]”, the “gcPBM binding intensity (ln)” value is 9.44. Take “TTACCATAAGTATGTGGTACACTTTAAATGAAGATA [XGTACX_site6972]”: the “gcPBM binding intensity (ln)” value amounted to 8.88. The figure for “TACATAAATTAAAACACACACACACCCAAAAAAAAA [CACACA_site2261]” is 10.1. Turning to “TATATACCTATATACACACACATATATAAATAAATA [CACACA_site7341]”, the “gcPBM binding intensity (ln)” value turned out to be 9.86. Regarding “AAAAGATGCGCATACACACAGATGAATAACAAAAAA [CACACA_site6865]”, the “gcPBM binding intensity (ln)” value was 9.74. With “GGCATACACAGACACACACACACACCCACATATATA [CACACA_site591]”, the “gcPBM binding intensity (ln)” value was determined as 10.3. The figure for “TACCTATACCTATACACACACACACGGAAATAAATA [CACACA_site6750]” is 10.3; for “AATATATATAAATAAACACACACAAATATAATAAAA [CACACA_site9176]” it is 10.2. Under “ATGCTATATTAAAAACGTACAAACTGTTTAGAAAAA [XGTACX_site8943]” stands 9.12. For “AAAAAAAAAAGACACACACACAATAGTATATAAATC [CACACA_site6579]”, the “gcPBM binding intensity (ln)” value was 10.2. Under “TGCACGCACAGACACACACACAACTAAAAAATAATG [CACACA_site7250]” stands 9.72; under “GGTGGTGGTGGGTGGGTGCTTCTATTATTATATTAT [GTGCAC_site9391]”, 10.7; under “CATATACTCGGACACACACACACACCGACAAAAAAA [CACACA_site4433]”, 10.1. As to “TGTGGGAATAACCACACACACACACCCATATATATA [CACACA_site5876]”, the “gcPBM binding intensity (ln)” value was 10.1. Turning to “TTTAAATACAGACATACACACATACACCCACATATA [CACACA_site8078]”, the “gcPBM binding intensity (ln)” value stood at 9.81. Under “AAATATAAACGGCACACACACAAAAAAAGAAAAAAA [CACACA_site649]” stands 10.2; under “CACAAACACCCAAACACACACACACCGACATACATA [CACACA_site4410]”, 10; under “CACCCACACCAACACACACACATATATATATATATA [CACACA_site362]”, 10.1.

For the sequence “TTTTCAATTTTTTATGAACACACAAAAAAAAAAAAA [CACACA_site8808]”, the “gcPBM binding intensity (ln)” value is 8.77. Take “TTTAAATACAGACATACACACATACACGCACATATA [CACACA_site6400]”: the “gcPBM binding intensity (ln)” value was 9.85.

In the case of “AAAAAAAAAAAACACACACACACACCCATACATACA [CACACA_site707]”, the “gcPBM binding intensity (ln)” value is 10.2.

As to “TTTCAAAATGTGTAAAATAAAAATAATATCATTACA [TGCATGCA_negctrl_site521]”, the “gcPBM binding intensity (ln)” value stood at 9.08. In the case of “AAATGTACAGGACGCACACACATATTTATATTTATA [CACACA_site7689]”, the “gcPBM binding intensity (ln)” value is 9.67. Under “GAGAGTAAAACAAATATACACACCATAAAGTTATAA [CACACA_site1686]” stands 9.49; under “TACATATATAAAAAAACACACACATATATATATATA [CACACA_site8315]”, 9.54; under “TTTAACAACTATTTCTGTACACATTTTTATATAATT [XGTACX_site4917]”, 9.47. The figure for “TCACCATATAAACGTGCACACTACAAAAATATATAA [CACACA_site5413]” is 9.26; for “ATAATTAACAAATACACACACACACGCCCACAAAAA [CACACA_site6389]” it is 10.2; for “TTTATGGATGTGTATGCATGCCTAAATAAATATATG [TGCATGCA_site916]” it is 9.1. Under “AAAAAAATAAATAAGACACACACAAAAAAAAAAAAA [CACACA_site8404]” stands 9.97; under “ATTAAAAGGGGGTTTACATGTGTGTGTGTAATATGG [TGCATGCA_negctrl_site293]”, 10.2. Turning to “AACATTATAAGACACACACACACATATATATATATA [CACACA_site8259]”, the “gcPBM binding intensity (ln)” value is 10.1. Consider “CACATATATACACATACACACACACCCATACACCCA [CACACA_site8505]”, for which the “gcPBM binding intensity (ln)” value came to 10.2.

For the sequence “ATAATATGAAAACACACACACACACTAATAAAAAAA [CACACA_site8617]”, the “gcPBM binding intensity (ln)” value amounted to 10.2. “TTTTATAATTTATCTAAAAAAAAATAAAATAAAATG [TGCATGCA_negctrl_site429]”: the “gcPBM binding intensity (ln)” value amounted to 8.67. Turning to “TGTAGATATTATATATGTACGCATATGAAATATATA [XGTACX_site1586]”, the “gcPBM binding intensity (ln)” value was 9.09. Under “AAAAAAAATTCACACTGTACAAAAGCATAAATAAAC [XGTACX_site5408]” stands 9.75; under “CACAAAAAGAAACACACACACATATATATATATATA [CACACA_site999]”, 9.73; under “AGGAGACTTAAAAAAAGTACAAAAAAAAAAAAAAGC [XGTACX_site1576]”, 9.65.

For the sequence “TACACAAACAGACACACACACACACGCGCACAAAAA [CACACA_site7192]”, the “gcPBM binding intensity (ln)” value was 10.2. Under “TATAATAAATCAAATGCACACACACTAATAAAAAAA [CACACA_site7937]” stands 10.1; under “CACGCATACAGACACACACACACACCCATATATATA [CACACA_site636]”, 10.2; under “CATACATACGGACACACACACATATATATATATATA [CACACA_site5598]”, 9.97. The figure for “ATTAATAAATAAATGACACACACACCCACAAAAAAA [CACACA_site8839]” is 9.97; for “AACAAACACGGACACACACACACACTAGAATGATTA [CACACA_site5364]” it is 10.2; for “ACATCAAGCAGACACACACACACACCCACCCACCGA [CACACA_site371]” it is 10.2. The figure for “ATTAATTATATATATACACACACATACACCCAAATA [CACACA_site9126]” is 10; for “TATATATATATTTTAACACACACATATATATATTTA [CACACA_site8892]” it is 9.63; for “CACAAACAAAAACACACACACACACCCACAAAAATG [CACACA_site2429]” it is 10.1. Take “TGTCATGATACATACACACACATACCCATACCCATA [CACACA_site5211]”: the “gcPBM binding intensity (ln)” value was 9.88. On to “TTTTTATTATAAGGTCGTACAATTGTAATTATTGTA [XGTACX_site1413]”, for which the “gcPBM binding intensity (ln)” value turned out to be 9.23. The figure for “TTAATATATTAAATCTTACACACTAAAAAATATGTA [CACACA_site307]” is 9.16; for ACTTATTTATTTTTAGTGCATTTAGTTTTATTTTAT it is 9.63; for “ATAAAAAAAAGACACACACACATATATATATATATA [CACACA_site3073]” it is 9.67. With “GATATATATTAATATACACACACACCGATATATATA [CACACA_site8462]”, the “gcPBM binding intensity (ln)” value amounted to 10. Take “AAAAAAATATATTCCTAATTTATGATTAAAAGGAAT [CACACA_negctrl_site751]”: the “gcPBM binding intensity (ln)” value is 8.98. As to “TATATACAAAAAATATGTACATATATATATATATAT [XGTACX_site3497]”, the “gcPBM binding intensity (ln)” value was found to be 9.21.
